Here are results for 40 molecules from PubChem BioAssay (Tox21).

Inconclusive results are not listed. Values without a mark were called inactive. Activity calls are given as the source filed them. The call rests on the fitted dose curve; in most records, active means well fitted inhibition curve with a large enough effect in the repeat runs; inconclusive means weak or mixed curves, or effect the other way; inactive means no such curve, though single readings can be large or run the other way.
On the % scale 0 is the no-effect control and ±100 the full control effect.

In the experiment the target is Nuclear receptor ROR-gamma (Homo sapiens) (UniProt P51449). Briefly: qHTS assay to identify small molecule antagonists of the retinoid-related orphan receptor gamma (ROR-gamma) signaling pathway (AID 1159521; further: top concentration of the series differs between compounds; nearly all actives have a fitted effect of over 50% in size). Particulars: Tet-on RORgamma CHO cells, RORE-luciferase, 16 h; series mostly up to 92.4 µM. The source says: U.S. Tox21 Program National Center for Advancing Translational Sciences [NCATS] NIH Chemical Genomics Center [NCGC] U.S. Environmental Protection Agency [EPA] National Institutes of Environmental Health Sciences [NIEHS] National Toxicology Program [NTP] U.S. Food and Drug Administration [FDA] Tox21 Assay Overview: Nuclear steroid hormone receptors are involved in many biological processes including inflammatory responses, cell proliferation, and apoptosis. Environmental factors or compounds disrupting these nuclear receptor pathways and gene expression may promote susceptibility to immunotoxicants and autoimmune diseases. One important group of these expression factors are the retinoid-related orphan receptors. To assess compounds that may interfere with the retinoid-related orphan receptor gamma (ROR-gamma) transcription factor, a cell-based luciferase assay was used. The CHO cell-based assay utilizes a TET-inducible ROR expression factor and ROR response element-LUC reporter gene. Reporter gene activity was induced using Doxycycline Hyclate and measured after 16 hr incubation. Tet-on ROR gamma CHO cells were used to screen against the Tox21 10K compound library for ROR gamma antagonists by quantification of decreased reporter gene activity in terms of decreased luminescence.
Tox21 Assay Protocol Summary: Tet-on ROR gamma CHO cells were dispensed at 1,000 cells in 4 uL of culture medium per well into white wall/solid bottom 1536-well plates using a Multidrop Combi (Thermo Scientific, Waltham, MA) dispenser. Following incubation at 37 C and 5% CO2 for 4 hr, 23 nL of compounds dissolved in DMSO, positive controls or DMSO only were transferred by a Pintool station (Kalypsys, San Diego, CA) and after 2 hr incubation at 37 C, one ul of 1 uM (final concentration) of Doxycycline Hyclate was added to all the wells by using a Flying Reagent Dispenser (FRD) (Aurora Discovery, San Diego, CA). After 16 hr incubation at 37 C and 5% CO2, 5 uL of ONE-Glo reagent (Promega Corporation, Madison, WI) was added to each assay plate using FRD. After 30 min incubation at room temperature, luminescence was quantified on a ViewLux plate reader (Perkin Elmer, Waltham, MA).
Background: qHTS replaces the single test concentration by a dilution series.
Regarding `CC(=O)OC[C@H]1O[C@@H](OC(C)=O)[C@H](OC(C)=O)[C@@H]1OC(C)=O`, the outcome was inactive.

On to `O=C(O)c1ccc(OCCN2CCCCC2)cc1`, for which the result was inactive.

With `Nc1c(NC/C=C\COc2cc(CN3CCCCC3)ccn2)c(=O)c1=O`, the activity change, negative = inhibition was -0.0898% [at 19 µM].

In the case of `NS(=O)(=O)c1cc2c(cc1Cl)NC(CC1CCCC1)NS2(=O)=O` (stereo not given), the result was inactive.

For the molecule `SCCSCCS`, the molecule was classed as inactive.

As to `N#CCCOCCOCCC#N`, the molecule was classed as inactive.

As to `NCCc1ccn[nH]1`, the call was inactive.

With `Nc1cc(S(=O)(=O)O)ccc1S(=O)(=O)O`, the molecule was classed as inactive.

For the molecule `F[Si-2](F)(F)(F)(F)F`, the molecule was classed as inactive.

With `CCCO`, the molecule was classed as inactive.

As for `Cc1cc(C)cc([N+](=O)[O-])c1`, the molecule was called inactive.

With `CCCCCCCCCCC`, the result was inactive.

As to `COc1ccc(OC)c(NC(=O)CC(C)=O)c1`, the outcome was inactive.

Consider `Cc1nc([N+](=O)[O-])cn1-c1ccc([N+](=O)[O-])cc1`, for which the call was inactive.

Consider `Cc1ccccc1C(=O)N1CC/C(=N\OS(=O)(=O)O)c2ccc(Cl)cc21`, for which the molecule was called inactive.

Turning to `CO[Si](CCCCl)(OC)OC`, the outcome was inactive.

In the case of `CCCCCCCCCCCCCC(=O)OC`, the molecule was classed as inactive.

Take `C=CCOCC(CO)(COCC=C)COCC=C`: the result was inactive.

Take `COc1ccc(N=Nc2cc(C)c(N=Nc3ccc(S(=O)(=O)O)cc3)cc2OC)cc1`: the result was inactive.

`CCCCCCCC/C=C\CCCCCCCC(=O)OC[C@@H](O)[C@H]1OC[C@H](O)[C@H]1O`: the call was inactive.

As to `CCC(C)(C)C1CCC(=O)CC1`, the molecule was called inactive.

For the molecule `CCCCCC1Nc2cc(C(F)(F)F)c(S(N)(=O)=O)cc2S(=O)(=O)N1` (stereo not given), the molecule was classed as inactive.

`FC(F)(F)/C(=N\OCC1OCCO1)c1ccc(Cl)cc1`: the call was inactive.

Regarding `CC(=O)/C=C/c1ccco1`, the call was inactive.

`CCCCCCCC[Si](OCC)(OCC)OCC`: the outcome was inactive.

Take `COc1ccc(NS(=O)(=O)c2ccc(N)cc2)nn1`: the molecule was called inactive.

As for `CCCCCCCCCCCCC`, the outcome was inactive.

On to `CCCCCCCCOC(C)=O`, for which the outcome was inactive.

For the molecule `O=c1[nH]c(=O)c2[nH]c(=O)[nH]c2[nH]1`, the activity change, negative = inhibition was 25.7% [at 8.39 µM].

On to `CCC1Nc2cc(Cl)c(S(N)(=O)=O)cc2S(=O)(=O)N1` (stereo not given), for which the molecule was classed as inactive.

Turning to `CC(C)COC(=O)/C=C/c1ccccc1`, the call was inactive.

For `O=S1(=O)CCCC1`, the molecule was called inactive.

Consider `C=C[Si](C)(C)O[Si](C)(C)C=C`, for which the outcome was inactive.

Consider `O=c1[nH]c(=O)c2ccccc2o1`, for which the result was inactive.

Take `CCCCCCCCC(=O)OCC`: the molecule was classed as inactive.

With `CCN1CN(CC)CN(CC)C1`, the molecule was classed as inactive.

In the case of `CC(Cl)COP(=O)(OCC(C)Cl)OCC(C)Cl` (stereo not given), the molecule was classed as inactive.

As for `CCCOCCOCCOCCO`, the molecule was called inactive.

With `CN[C@@H]1[C@H](O)[C@H](NC)[C@H]2O[C@@]3(O)C(=O)C[C@@H](C)O[C@H]3O[C@@H]2[C@H]1O`, the call was inactive.

Consider `O=C(Nc1cccc(C2=NCCN2)c1)Nc1cccc(C2=NCCN2)c1`, for which the activity change, negative = inhibition was -4.66% [at 19 µM].
